The nature of experiment [1]: qHTS of pediatric cancer cell lines to identify multiple opportunities for drug repurposing: Primary screen for SJ-GBM2 cells (AID 1347091). Note: potency is the fitted concentration of half-maximal effect. An outline of the steps: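 Eight- or eleven-point concentration series, 48 h treatment at 37 degrees C in growth media; readout CellTiter-Glo luminescence. Potency and efficacy were taken from the concentration-response curves.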
In general terms: Quantitative high-throughput screening tests each substance at several concentrations.

Experiment [2] in a line: qHTS of pediatric cancer cell lines to identify multiple opportunities for drug repurposing: Primary screen for SK-N-MC cells (AID 1347093). Note: potency is the fitted concentration of half-maximal effect. The method, boiled down: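 Metabolically active cells were quantified by ATP-dependent luminescence (CellTiter-Glo, 15 min at room temperature) following 48 h treatment. Cells had been plated at 500-1,000 per well and settled for 5 h beforehand.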

A short description of experiment [3]: qHTS of pediatric cancer cell lines to identify multiple opportunities for drug repurposing: Primary screen for BT-37 cells (AID 1347094). Note: potency is the fitted concentration of half-maximal effect. The method, boiled down: (§1)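 Luminescence from CellTiter-Glo served as readout of metabolically active cells after 48 h compound exposure. Titrations: MIPE 11-point, from 0.78 nM; NPC 8-point, from 0.59 nM (final). Concentration-response curves came straight from the primary screen.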

Experiment [4] in a line: qHTS of pediatric cancer cell lines to identify multiple opportunities for drug repurposing: Primary screen for SK-N-SH cells (AID 1347098). Note: nearly all actives have a fitted effect of over 65% in size. Note: potency is the fitted concentration of half-maximal effect. The method, boiled down: (§2)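 Cells (500-1,000/well) rested 5 h, then received compounds for 48 h; metabolically active cells were measured by CellTiter-Glo luminescence. Final concentrations spanned up to 46 µM (MIPE, 11-point) or 0.59 nM-46 µM (NPC, 8-point) in primary screens, 11-point in follow-ups.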

Experiment [5] is described as follows: qHTS of pediatric cancer cell lines to identify multiple opportunities for drug repurposing: Primary screen for RD cells (AID 1347104). Note: nearly all actives have a fitted effect of over 55% in size. Note: potency is the fitted concentration of half-maximal effect. An outline of the steps:
as §1

A short description of experiment [6]: qHTS of pediatric cancer cell lines to identify multiple opportunities for drug repurposing: Primary screen for MG 63 (6-TG R) cells (AID 1347105). Note: nearly all actives have a fitted effect of over 50% in size. Note: potency is the fitted concentration of half-maximal effect. An outline of the steps:
as §1

A short description of experiment [7]: qHTS of pediatric cancer cell lines to identify multiple opportunities for drug repurposing: Primary screen for control Hh wild type fibroblast cells (AID 1347106).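 Note: series mostly up to about 46 µM; a drop in luminescence marks cytotoxicity and a rise apparent proliferation; nearly all actives have a fitted effect of over 55% in size.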 The method, boiled down:
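Viability after 48 h compound treatment at 37C, 500-1,000 cells/well, read as ATP luminescence with CellTiter-Glo. Primary screens used 11-point (MIPE, 0.78 nM-46 µM) or 8-point (NPC, 0.59 nM-46 µM) final concentrations; follow-up screens used 11-point dilutions.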

Experiment [8] can be described thus: qHTS of pediatric cancer cell lines to identify multiple opportunities for drug repurposing: Primary screen for Rh41 cells (AID 1347108). Note: nearly all actives have a fitted effect of over 70% in size. Note: potency is the fitted concentration of half-maximal effect. The method, boiled down: as §1
The nature of experiment [9]: qHTS of pediatric cancer cell lines to identify multiple opportunities for drug repurposing: Primary screen for LAN-5 cells (AID 1347100). Note: potency is the fitted concentration of half-maximal effect. An outline of the steps:
(§3)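 Cells (500-1,000/well) in growth media were settled 5 h at 37 degrees C, then given compounds for 48 h. Viability was read as CellTiter-Glo luminescence. Primary runs used MIPE at 11 points (0.78 nM-46 µM) and NPC at 8 points (0.59 nM-46 µM); follow-ups used 11 points.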

Experiment [10] is described as follows: qHTS of pediatric cancer cell lines to identify multiple opportunities for drug repurposing: Primary screen for OHS-50 cells (AID 1347103). Note: nearly all actives have a fitted effect of over 40% in size. Note: potency is the fitted concentration of half-maximal effect. An outline of the steps:
as §2

Experiment [11] in a line: qHTS of pediatric cancer cell lines to identify multiple opportunities for drug repurposing: Primary screen for Rh30 cells (AID 1347107). Note: series mostly up to about 46 µM; nearly all actives have a fitted effect of over 75% in size. An outline of the steps:
as §3

Experiment [12] can be described thus: qHTS of pediatric cancer cell lines to identify multiple opportunities for drug repurposing: Primary screen for NB-EBc1 cells (AID 1347095). Note: potency is the fitted concentration of half-maximal effect. An outline of the steps:
as §1

A short description of experiment [13]: qHTS of pediatric cancer cell lines to identify multiple opportunities for drug repurposing: Primary screen for U-2 OS cells (AID 1347096). Note: nearly all actives have a fitted effect of over 50% in size. An outline of the steps: as §3
The nature of experiment [14]: qHTS of pediatric cancer cell lines to identify multiple opportunities for drug repurposing: Primary screen for Rh18 cells (AID 1347102). Note: nearly all actives have a fitted effect of over 65% in size. Note: potency is the fitted concentration of half-maximal effect. An outline of the steps: as §3
Experiment [15] in a line: qHTS of pediatric cancer cell lines to identify multiple opportunities for drug repurposing: Primary screen for A673 cells (AID 1347092). Note: nearly all actives have a fitted effect of over 45% in size. Note: potency is the fitted concentration of half-maximal effect. The method, boiled down: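 Cell viability of A673 measured by CellTiter-Glo ATP luminescence after 48 hours compound exposure. Dilution series spanned 0.78 nM to 46 µM (MIPE, 11-point) or 0.59 nM to 46 µM (NPC, 8-point); bortezomib 2.3 uM positive control.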

Experiment [16] is described as follows: qHTS of pediatric cancer cell lines to identify multiple opportunities for drug repurposing: Primary screen for BT-12 cells (AID 1347101). Note: nearly all actives have a fitted effect of over 25% in size. Note: potency is the fitted concentration of half-maximal effect. The method, boiled down: as §2
The nature of experiment [17]: qHTS of pediatric cancer cell lines to identify multiple opportunities for drug repurposing: Primary screen for NB1643 cells (AID 1347099). Note: nearly all actives have a fitted effect of over 50% in size. Note: potency is the fitted concentration of half-maximal effect. An outline of the steps: as §1
Experiment [18] is described as follows: qHTS of pediatric cancer cell lines to identify multiple opportunities for drug repurposing: Primary screen for Saos-2 cells (AID 1347097). Note: nearly all actives have a fitted effect of over 40% in size. Note: potency is the fitted concentration of half-maximal effect. The method, boiled down: as §1
The nature of experiment [19]: qHTS of pediatric cancer cell lines to identify multiple opportunities for drug repurposing: Confirmatory screen for NB1643 cells (AID 1347109). Note: potency is the fitted concentration of half-maximal effect; nearly all actives have a fitted effect of over 45% in size. The method, boiled down:
as §3

Inconclusive results are not listed. Calls of active or inactive are those of the source. Calls come from the whole dose curve; as a rule, active = well fitted curve in the direction sought with a large enough effect; inconclusive = small, poorly fitted or top-dose-only effect, or another doubt; inactive = no such curve, though single readings can be large; an effect the other way counts as inactive or inconclusive.

`CC(=O)Nc1cccc(-n2c(=O)n(C3CC3)c(=O)c3c(Nc4ccc(I)cc4F)n(C)c(=O)c(C)c32)c1`: the Potency entry in experiment [1], in experiment [3], in experiment [6], in experiment [7] and in experiment [8] was “inactive” in each case. Also, the Potency in [2] is 7.43 µM (active); in [4], 3.41 µM (active); in [5], 0.0372 µM (active).

In the case of `CNc1nc(-c2ccc3c(N)n[nH]c3c2)cc(N2C[C@@H](C(=O)NC3CCCCC3)CC[C@@H]2C)n1`, the Potency in experiment [1] is 23.5 µM (active); in [9] it was 26.4 µM (active); in experiment [10], 0.273 µM (active); in experiment [5], 20.9 µM (active); in [6], 3.72 µM (active). Further, the Potency result in experiment [7] and in experiment [11] was “inactive” throughout.

As to `CNC(=O)[C@H](Cc1ccccc1)NC(=O)[C@H](CC(C)C)[C@H](CSc1cccs1)C(=O)NO`, the Potency result in experiment [1], in experiment [12], in experiment [13], in experiment [9], in [14] and in [6] was “inactive” throughout. Besides, in experiment [7], the Potency result was “inactive”.

As for `CCc1cccc(CC)c1NC(=O)N1Cc2[nH]nc(NC(=O)c3ccc(N4CCN(C)CC4)cc3)c2C1`, the Potency in [15] is 14.8 µM (active); in [2] it was 0.833 µM (active); in experiment [4] it was 6.07 µM (active); in experiment [9], 0.296 µM (active); in experiment [14], 8.33 µM (active); in experiment [6], 14.8 µM (active). Also, the Potency result in [3], in experiment [12], in [16] and in experiment [11] was “inactive” throughout.

As to `N#CC1(c2cccc(C(=O)Nc3cc(Oc4ccc5nc(NC(=O)C6CC6)sc5n4)ccc3F)c2Cl)CC1`, the Potency entry in [1], in experiment [17] and in experiment [7] was “inactive” in each case. Besides, the Potency in experiment [10] is 19.3 µM (active).

Consider `C[C@@H](O[C@H]1OCCN(Cc2n[nH]c(=O)[nH]2)[C@@H]1c1ccc(F)cc1)c1cc(C(F)(F)F)cc(C(F)(F)F)c1`, for which the Potency in experiment [1] is 23.5 µM (active); in [3], 27.3 µM (active); in experiment [18], 26.4 µM (active); in [17], 23.5 µM (active); in experiment [10] it was 30.6 µM (active); in experiment [6] it was 23.5 µM (active). For the same compound, the Potency result in experiment [13] and in experiment [7] was “inactive” in each case.

Consider `O=C1Nc2ccc(I)cc2C1=Cc1cc(Br)c(O)c(Br)c1`, for which the Potency in experiment [15] was 14.8 µM (active); in experiment [2], 8.33 µM (active). In addition, the Potency entry in [3], in experiment [13], in experiment [4], in experiment [17], in experiment [9] and in experiment [16] was “inactive” in each case. The Potency entry in experiment [14], in [5], in experiment [6], in experiment [7] and in experiment [11] was “inactive” in each case.

`O=C(O)CCC=CCC[C@@H]1[C@H](N2CCCCC2)[C@@H](O)C[C@@H]1OCc1ccc(-c2ccccc2)cc1`: the Potency entry in experiment [1], in experiment [3], in experiment [12], in experiment [13], in experiment [9] and in [16] was “inactive” in each case. Moreover, the Potency entry in experiment [14], in experiment [6] and in experiment [7] was “inactive” each time. In addition, the Potency in experiment [17] was 5.9 µM (active); in experiment [8] it was 18.7 µM (active).

In the case of `C[C@H]1[C@H](O)O[C@@H]2O[C@@]3(C)CC[C@@H]4[C@H](C)CC[C@@H]1[C@@]24OO3`, the Potency in experiment [15] was 7.43 µM (active); in experiment [2], 1.05 µM (active); in experiment [3], 3.85 µM (active); in [12] it was 3.72 µM (active); in experiment [18], 2.96 µM (active); in experiment [17], 5.9 µM (active). Besides, the Potency in experiment [16] is 1.53 µM (active); in experiment [10] it was 1.37 µM (active); in [5] it was 1.87 µM (active); in experiment [6], 23.5 µM (active). Further, the Potency entry in experiment [7], in experiment [11] and in experiment [8] was “inactive” throughout.

Take `CCCCC(C=O)NC(=O)C(CC(C)C)NC(=O)OCc1ccccc1` (centres undefined): the Potency entry in [1], in experiment [12], in [13], in experiment [18], in [9] and in [6] was “inactive” in each case. For the same compound, the Potency result in experiment [7] was “inactive”. Moreover, in experiment [17], the Potency was 26.4 µM (active).

With `CSc1cccc(Nc2ncc3cc(-c4c(Cl)cccc4Cl)c(=O)n(C)c3n2)c1`, the Potency was 0.418 µM (active) in [1]; 0.0935 µM (active) in [2]; 0.372 µM (active) in experiment [12]; 0.118 µM (active) in experiment [18]; 0.209 µM (active) in experiment [17]; 0.372 µM (active) in experiment [9]. Besides, the Potency in experiment [8] was 0.743 µM (active); in experiment [19], 2.93 µM (active). Moreover, the Potency entry in [4], in [16], in [7] and in experiment [11] was “inactive” in each case.

In the case of `CN(C)N=Nc1nc[nH]c1C(N)=O`, the Potency entry in experiment [15], in experiment [12], in experiment [13], in experiment [18], in [4] and in experiment [14] was “inactive” throughout. Moreover, the Potency result in [5], in [6], in experiment [7] and in experiment [8] was “inactive” each time. Further, the Potency in [2] was 2.64 µM (active).

For `O=C(NC[C@H](O)CO)c1ccncc1Nc1ccc(I)cc1F`, the Potency entry in experiment [1], in experiment [17], in [10], in experiment [6], in [7] and in experiment [11] was “inactive” in each case. The Potency is 5.26 µM (active) in experiment [2] and 21.5 µM (active) in [4].

In the case of `O=c1[nH]c(=O)n([C@H]2C[C@@H](O)[C@@H](CO)O2)cc1C(F)(F)F`, the Potency in [15] was 3.72 µM (active); in [2] it was 3.72 µM (active); in experiment [3] it was 3.06 µM (active); in [12] it was 18.7 µM (active); in [9] it was 3.32 µM (active); in experiment [16] it was 10.9 µM (active). Further, in [10], the Potency was 17.2 µM (active). Also, the Potency result in [13], in experiment [18], in experiment [6], in experiment [7], in experiment [11] and in experiment [8] was “inactive” in each case.

As to `O=S(=O)(O)c1ccc2cc(N=Nc3cc(S(=O)(=O)O)c4cccnc4c3O)ccc2c1`, the Potency entry in experiment [1], in experiment [13], in [9] and in [7] was “inactive” in each case. The Potency in [2] is 18.7 µM (active).

For the compound `COc1c(C)c2c(c(O)c1CC=C(C)CCC(=O)OCCN1CCOCC1)C(=O)OC2`, the Potency result in [1], in experiment [18], in experiment [14], in experiment [11] and in [8] was “inactive” each time. Besides, the Potency in [3] is 1.53 µM (active); in experiment [12], 0.59 µM (active); in experiment [16], 1.93 µM (active).

Take `CN1CCC[C@H]1CCO[C@](C)(c1ccccc1)c1ccc(Cl)cc1`: the Potency result in [1], in [3], in experiment [12], in [13], in experiment [9] and in [16] was “inactive” each time. Besides, the Potency entry in [14], in experiment [6], in experiment [7] and in experiment [11] was “inactive” each time. The Potency is 30.4 µM (active) in experiment [4], 20.9 µM (active) in [17] and 37.2 µM (active) in [5].
